Assay results as given in PubChem BioAssay AID743093 (The Scripps Research Institute Molecular Screening Center, 2013).
Among all 150,000 compounds or so, about 100 (0.067%) were called active. Many of the other results were omitted from the sample, so actives are more common in it than they were. Unmarked numbers belong to inactive results.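 Rule for the calls: active = inhibition above the mean plus 3 SD of compounds within the control limits, set per campaign (cut at about 38% in these data); inactive = the rest.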

Experiment: late stage P. falciparum gametocyte viability inhibitors, primary screen, ATP luminescence, HTS (AID 743093);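 note: 0% = DMSO wells and 100% = medium only without gametocytes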
Conditions: P. falciparum stage V gametocytes, 24 h, at 10.9 µM, hits give high values
FC(F)(F)c1ccc2c3n(nc2c1)CCN=C3c1ccc(Cl)cc1 showed an inhibition of 6.57%. With COc1ccc(C(=O)NC2=NCCS2)c(OC)c1 the inhibition was -24.6%. Work on CCOCCn1[nH]c2ccccc2c1=O yielded an inhibition of -10.4%. Compound CCOC(=O)C1=C(c2ccc(OC)cc2)C(=O)c2ccccc2C1=O has an inhibition of -27.7%. COc1ccccc1-n1cn[nH]c1=S showed an inhibition of 2.72%. In the case of CCOC(=O)C1(CCOc2ccccc2)CCN(Cc2cc(OC)cc(OC)c2)CC1, the inhibition is reported as 9.31%. In the case of Cc1ccc(S(=O)(=O)N2CCN(C)CC2)cc1, the inhibition is reported as -1.33%. In the case of Cc1noc(C)c1NC(=O)Nc1cccc2c1O[C@H](CN(C)S(=O)(=O)c1c(C)noc1C)[C@@H](C)CN([C@H](C)CO)C2=O, the inhibition is reported as -15.7%. COc1cc(NC(=O)c2ccc(-c3csc(C)n3)cc2)c(OC)cc1Cl gave an inhibition of -9.66%. COc1ccc(NC(=O)C2=NNC(=O)CC2)cc1S(=O)(=O)N1CCCCC1 showed an inhibition of 3.13%. Work on CCCn1c(=O)c(C(=O)Nc2cc(C)ccn2)c(O)c2ccccc21 yielded an inhibition of -14.8%. CC(C)(C)OC(=O)Nc1ccc([C@@H](NC(=O)OC(C)(C)C)C(=O)OC(C)(C)C)cc1 showed an inhibition of -5.54%. COC(=O)C1(CCSC)NC(c2ccc(OC)cc2OC)C2C(=O)N(c3cccc(C(C)=O)c3)C(=O)C21 (stereo unspecified) showed an inhibition of 15.8%. In the case of COc1cc(OC)c(C(=S)N2CCCC2)cc1OC, the inhibition is reported as -6.55%. In the case of CNC1(c2nnnn2-c2c(C)cccc2C)CCOC(C)(C)C1 (stereo unspecified), the inhibition is reported as 5.71%. CC(=O)c1ccc(NC(=O)C(C)N(C)CC(=O)Nc2ccccc2Cl)cc1 (stereo unspecified) showed an inhibition of -5.51%. With CCc1nc(N2CCN(C(C)=O)CC2)c2c3c(sc2n1)CCCC3 the inhibition was -2.91%. Work on O=C(CNc1ccc(F)cc1F)NC(=O)NCc1ccco1 yielded an inhibition of -14.3%. For CCN(CC)S(=O)(=O)c1ccc(NC(=O)c2cnc(C)cn2)cc1, the inhibition was -1.77%. In the case of N=c1n(CCc2ccccc2)c2ccccc2n1Cc1ccccc1F, the inhibition is reported as 59.9% (active). O=C(O)c1ccccc1NC(=O)c1ccccc1-c1ccccc1C(=O)O showed an inhibition of -11.4%. In the case of COc1ccccc1C(=O)Nc1ccc(Nc2ccccc2)cc1, the inhibition is reported as -11.9%. N#CCSc1nc(-c2ccccc2)nc2ccc(F)cc12 gave an inhibition of -8.79%. For Cc1c(CN2CC[C@@H](N3CCN(c4ccccn4)CC3)[C@H](O)C2)[nH]c2ccc(F)cc12, the inhibition was -10.1%. Cc1cccc(NC(=O)CCN2CC(C)CC(C)C2)c1 (stereo unspecified) gave an inhibition of -2.59%. Work on NC1=NC(c2ccc([N+](=O)[O-])cc2)N(c2ccc(F)cc2)C(N)=N1 (stereo unspecified) yielded an inhibition of 9.95%. For CC(=O)NS(=O)(=O)c1ccc(N/C(N)=N/c2nc(C)cc(C)n2)cc1, the inhibition was 11.7%. With O=C(CCl)N(Cc1cccc([N+](=O)[O-])c1)c1cccc(Cl)c1 the inhibition was -7.41%. With CCC1=NN2C(=N)/C(=C/c3cc(C)n(-c4ccccc4)c3C)C(=O)N=C2S1 the inhibition was 20.8%. With Cc1ccccc1Nc1c(-c2ccccc2)nc2ncccn12 the inhibition was -29.5%. In the case of CCN(CC)CCCNC(=S)N(CCO)Cc1cc2cc3c(cc2[nH]c1=O)OCO3, the inhibition is reported as 4.58%. Cc1c(NC(=O)CSCc2ccccc2)cccc1C(=O)O showed an inhibition of 19%. For CN1CCN(c2ccc(S(=O)(=O)N3CCOCC3)cc2NC(=O)CCc2ccccc2)CC1, the inhibition was -2.86%. For O=C1CC(=O)Nc2cc(S(=O)(=O)N3CCN(c4cccc(C(F)(F)F)c4)CC3)ccc2N1, the inhibition was 38.8% (active). Compound CCCn1c(C2CCCN2c2nc(-c3ccc(C)cc3)cs2)nc2cc(Cl)c(N3CCCCC3)cc21 (stereo unspecified) has an inhibition of 10.4%. With COc1ccc(CNC(=O)C2CCCC2)cc1 the inhibition was -3.19%. In the case of Cc1ccc(C)c(SCc2nc3sc(C(=O)O)c(C)c3c(=O)[nH]2)c1, the inhibition is reported as 8.97%. Compound COc1cccc(CNc2ncc(-c3ccccc3)n2C)c1 has an inhibition of -4.96%. Work on O=C(Nc1cccc(S(=O)(=O)NC2=NCCC2)c1)C1CCCCC1 yielded an inhibition of -1.09%. In the case of CC(=O)NS(=O)(=O)c1ccc2c(c1)Cc1cc(S(=O)(=O)NC(C)=O)ccc1-2, the inhibition is reported as -9.24%. With CCC(=O)Nc1ccc(C(=O)NNC(=O)c2ccc(Cl)cc2)cc1 the inhibition was 1.21%. In the case of CN(Cc1ccccc1)C(=O)c1ccc(COc2ccccc2)cc1, the inhibition is reported as -8.25%. In the case of Cc1cc(C)n(-c2ccc3nncn3n2)n1, the inhibition is reported as 38.2% (active). COc1ccc2ccn(C)c2c1 showed an inhibition of 3.29%. In the case of Cn1c(=O)c2c(-c3cccc(Br)c3)c(C#N)c(N)nc2n(C)c1=O, the inhibition is reported as -18.2%. With O=C(O)CCC(=O)N(Cc1ccccc1)Cc1ccccc1 the inhibition was -4.24%. O=C(Cc1c(F)cccc1Cl)Nc1ccc(-n2cnnn2)cc1 showed an inhibition of 4.22%. Compound Cn1c(Nc2cccc(Cl)c2)nc2ccccc21 has an inhibition of -9.18%. Cc1nnc(C)c2c(C)n(N)c(C)c12 gave an inhibition of -1.23%. In the case of C/C(Cc1ccccc1)=N\NC(=O)CNC(=O)c1ccc2c(c1)OCCO2, the inhibition is reported as -4.02%. Compound Nc1nnnn1/N=C/c1cc([N+](=O)[O-])ccc1O has an inhibition of -1.33%. COc1ccccc1-c1oc2ccccc2c1C#CCCCCO gave an inhibition of 7.1%. O=C(CCc1ccccc1)Nc1ncc([N+](=O)[O-])s1 showed an inhibition of -11.7%. With O=C(CN1CCCCCC1)Nc1c(Cl)cc(Cl)cc1Cl the inhibition was -23.1%. Compound O=C(NC(=O)N1CCSCC1)c1c(Cl)cccc1Cl has an inhibition of -10.9%. Work on COc1ccc(Cc2cc(-c3ccc(F)cc3)n[nH]c2=O)cc1 yielded an inhibition of -14.6%. Compound O=c1[nH]cnc(O)c1C(c1ccc(F)cc1)c1c(O)nc[nH]c1=O has an inhibition of 0.56%. Compound COc1ccc(C(C)NC(=O)C2CCCC2)cc1 (stereo unspecified) has an inhibition of 7.38%. For Cc1cc2nc3n(c2cc1C)CC1CC(C(=O)NCCC(C)C)N(C)C31 (stereo unspecified), the inhibition was 6.88%. With COC(=O)C1(C)NC(c2ccc(F)cc2)C2C(=O)N(c3ccccc3)C(=O)C21 (stereo unspecified) the inhibition was -19.3%. In the case of O=C(c1ccco1)N1CCN(C(=O)C2c3ccccc3Oc3ccccc32)CC1, the inhibition is reported as 42.8% (active). In the case of CC(C)(C)OC(=O)C[C@H]1C/C=C\C[C@@H](CC(=O)N[C@H](CO)Cc2ccccc2)C(=O)NC[C@@H](c2ccccc2)OC1=O, the inhibition is reported as 20.4%. O=C(CC(c1ccccc1)c1cc(Cl)ccc1O)NCCN1CCOCC1 (stereo unspecified) gave an inhibition of -8.49%. O=[N+]([O-])c1ccccc1/C=C/CN1CCCC(CO)C1 (stereo unspecified) gave an inhibition of -16.5%. In the case of CCOc1ccc2ccccc2c1/C=N/NC(=O)c1c(C)cc(C)[nH]c1=O, the inhibition is reported as 23.8%. Cc1cc(N2CCN(c3ccccc3)CC2)nc(N2CCOCC2)n1 gave an inhibition of -32.2%. With COc1ccccc1OCCCCCCN1CCN(C)CC1 the inhibition was 14.7%. In the case of O=C(Cc1c(F)cccc1Cl)Nc1ncc([N+](=O)[O-])s1, the inhibition is reported as 39.5% (active). In the case of O=C(O)c1ccccc1C(=O)Nc1nc(-c2ccccc2)cs1, the inhibition is reported as 3.62%. With CCCc1nc2oc3c(=O)[nH]cnc3c2c2c1COC(C)(C)C2 the inhibition was 8.46%. In the case of COc1ccc(N(CC(=O)Nc2cccc3ccccc23)S(C)(=O)=O)c(OC)c1, the inhibition is reported as 7.84%. In the case of CN(c1ccc(OCC(=O)NC2=NCCS2)cc1)S(=O)(=O)c1ccc(F)cc1, the inhibition is reported as -8.94%. For Clc1ccc(C[n+]2cc(-c3ccccc3)n3c2CCC3)cc1, the inhibition was 1.51%. Work on CCC(C(=O)NCCC(C)C)N(Cc1ccccc1Cl)C(=O)c1snc(C(N)=O)c1N (stereo unspecified) yielded an inhibition of -26.1%. Compound COc1ccc(CN(Cc2ccc(OC)cc2)C(=O)c2cccs2)cc1 has an inhibition of 2.88%. With CN(Cc1ccccc1)Cc1ccccc1F the inhibition was 19.5%. Work on CC(=O)N1CCC(N(C(=O)Nc2ccc(Cl)cc2)C(C)C)CC1 yielded an inhibition of -9.52%. Work on COc1ccc(OCC(O)CN(C)C(=O)C(C)Oc2ccccc2)cc1 (stereo unspecified) yielded an inhibition of -38.3%. Compound O=C1C(=O)N(CCCO)C(c2ccccc2)/C1=C(\O)c1ccc(Br)cc1 (stereo unspecified) has an inhibition of 2.05%. With CCOC(=O)[C@H]1[C@H]2COc3ccccc3[C@@H]2N2C(=O)CN(Cc3ccccc3)C(=O)[C@@]12C the inhibition was -1.62%. CCOC(=O)c1sc(/N=C/C2=C(O)CC(C)(C)CC2=O)c(C(=O)OCC)c1C gave an inhibition of 22.4%. In the case of CCn1c(SCC(=O)N/N=C/c2ccncc2)nc2ccccc21, the inhibition is reported as -15.2%. With CC1CCC(CN2CCN=C2N(C)C)CC1 (stereo unspecified) the inhibition was -5.33%. For O=C(CCCCO)c1ccc(O)c(Cl)c1, the inhibition was -2.03%. For COc1ccc(C(C(=O)NC(C)(C)C)N(C(=O)Cn2nnc3ccccc32)c2ccc(C(C)=O)cc2)cc1O (stereo unspecified), the inhibition was 8.85%. Work on COC(=O)c1ccc(COc2ccc(/C=N/NC(=O)C(=O)Nc3ccc(OC)cc3)cc2OC)o1 yielded an inhibition of 2.74%. Work on Cc1cc(C)cc(NC(=O)NC2CCN(CC(=O)Nc3cccc(Cl)c3C)CC2)c1 yielded an inhibition of -10.3%. Cc1cc(F)ccc1NC(=O)C(C)n1c2ccccc2c2nc(=O)cc(C)n21 (stereo unspecified) showed an inhibition of -11.9%. Compound COc1ccc(CCN2C(=O)C(C)=C(C)C2=O)cc1OC has an inhibition of -7.13%. N#C/C(=C\c1ccc(-c2cccc([N+](=O)[O-])c2)o1)C(=O)NCCN1CCOCC1 gave an inhibition of -28.5%. COc1ccccc1-n1c(SCC(=O)O)nc2sc3c(c2c1=O)CCC3 gave an inhibition of -0.96%. Cc1cc(F)ccc1N1CCC(N2CCN(C)C(CCO)C2)CC1 (stereo unspecified) showed an inhibition of -11.3%. With CCOC(=O)C1(Cc2ccccc2C)CCCN(S(C)(=O)=O)C1 (stereo unspecified) the inhibition was -3.76%. In the case of Oc1c(Br)cc(/C=N/NC(=S)NCC2CCCO2)cc1Br (stereo unspecified), the inhibition is reported as -1.52%. Compound CN(c1ccccn1)c1ncnc2[nH]ncc12 has an inhibition of 2.58%. For Cn1cc(CN2CCC(C(O)CCc3ccccc3)CC2)c(-c2ccccc2F)n1 (stereo unspecified), the inhibition was 9.2%.
